Assay in all cases: PBM binding z-score (relative to random genomic background probes); higher = stronger binding; sequences stand for … in GC…GCGATTGACAGCGTAGAATGAAGG
The test system of test [1] is RARb homodimer (NR concentration 270 nM). The essentials: (§1)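 Each nuclear receptor dimer, without ligand, was incubated for 1 h on custom Agilent 4×180K protein-binding microarrays. Binding was detected with antibodies against each partner (one per run), and scanned fluorescence was regression-normalized. The binding z-scores are referenced to random human genomic background probes.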

The subject of test [2] is RARg:RXRa (NR concentration 270 nM, RXRa partner concentration 90 nM). The essentials: as §1
For test [3], the system named is RARg homodimer (NR concentration 270 nM). The essentials: as §1
The subject of test [4] is RXRa DBDmut IVT, anti-RXR (DBD mutation: RXRa K156A/R161A, NR concentration 90 nM). The essentials:
as §1

Test [5] deals with RXRa homodimer (NR concentration 180 nM). The essentials: as §1
For test [6], the system named is THRa:RXRa (NR concentration 90 nM, RXRa partner concentration 90 nM). The essentials: as §1
Test [7] relates to THRa homodimer (NR concentration 90 nM). The essentials: as §1
Test [8] has as its system VDR homodimer (NR concentration 270 nM). The essentials: as §1

Drawing on the supplement of paper PMC6555819, this text covers PBM binding z-score for seven sequences.

As for CGAACTAGGTCAAGGACAGGGAATCTCCGCACGC, the PBM binding z-score in test [1] turned out to be 3.19; in test [2] it was 4.09; in test [3], 5.13; in test [4] it was 1.35; in test [5], 2.84; in test [6], 3.13. In addition, the values for the PBM binding z-score in test [7] and in test [8] were 2.25 and 0.294, respectively.
CCTAGTTGGTCAAGAGGTCACACACCGGATATGA: the PBM binding z-score in test [1] was 5.08; in test [2], 6.18; in test [3] it was 5.31; in test [4] it was 1.37; in test [5] it was 6.37; in test [6], 4.15. The PBM binding z-score in test [7] worked out at 2.75; in test [8] it was 3.07.
Consider AGTCAAAGTTCAGGACGAAGTAACGTAAAGCACG, for which the PBM binding z-score in test [1] amounted to 2.72; in test [2] it was 3.82; in test [3] it was 4.58; in test [4], 2.8; in test [5], 2.71; in test [6] it was 1.95. The PBM binding z-score in test [7] turned out to be 0.0307; in test [8], 1.27.
Turning to TCTGCTAGGTTAGTTGGTCAGCTAACGAGCTGCC, the PBM binding z-score is -0.0655 in test [1]; 0.00476 in test [2]; -0.189 in test [3]; -0.0929 in test [4]; -0.323 in test [5]; -0.551 in test [6]. In addition, the values for the PBM binding z-score in test [7] and in test [8] were -1.24 and -1.15, respectively.
For the sequence AGAACGAGGGCAACGAGTTGATAGCACGGGTGGC, the PBM binding z-score in test [1] was found to be 0.919; in test [2], 1.41; in test [3], 1.74; in test [4], 1.76; in test [5] it was 0.952; in test [6] it was 0.99. For the same sequence, the values for the PBM binding z-score in test [7] and in test [8] were -0.357 and 2.5, respectively.
On to GCATATAGGTAATACAAGGGGAAAGTCCGATTGT, for which the PBM binding z-score in test [1] was -0.0469; in test [2], 0.247; in test [3] it was 0.368; in test [4] it was 0.734; in test [5] it was 0.3; in test [6], 1.94. For the same sequence, the PBM binding z-score in test [7] is -0.473; in test [8], 0.0263.
As to TGTCAAACTTCAAAGGTAACGTAAGTATCCACAC, the PBM binding z-score was 0.582 in test [1]; 0.654 in test [2]; 0.586 in test [3]; -0.455 in test [4]; 0.655 in test [5]; 1.1 in test [6]. Moreover, the PBM binding z-score was -0.0249 in test [7] and -0.101 in test [8].
